Screening results deposited in PubChem BioAssay by National Center for Advancing Translational Sciences (NCATS).
Rango dissoc inh: prevents RanGTP from dissociating the Rango-importin beta complex | O95149+P62826 | Biochemical FRET Rango-importin beta, RanGTP-induced dissociation | Potency, µM (doses to about 46.1 µM) | actives 0.071% (n = 340,000) | AID 540253; calls by dose curve; note: nearly all actives have a fitted effect of over 45% in size
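Compounds preincubate 5 min with complex of recombinant Rango and importin beta in PBS with 1 mM DTT. Ran (0.6 uM) loaded with 2 mM GTP plus 0.2 uM RCC1 starts dissociation; FRET is recorded 45 min later.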
S-ASM inh: inhibitors of human secretory acid sphingomyelinase. P17405. placental ASM, HMU-PC fluorogenic substrate, 60 min. AID 504937. Potency, µM (top dose mostly 57.5 µM), actives largely listed as inhibitors. actives 0.006% (n = 340,000)
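qHTS format. ASM enzyme prepared from human placenta hydrolyses the fluorogenic substrate HMU-PC0 (9 uM final) over 60 min at 37 °C after a 10 min compound preincubation.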
Rango complex inh: Rango-importin beta binding inhibition | Rango CFP/YFP FRET sensor + importin beta, 45 min | actives 0.031% (n = 340,000) | Potency, µM (highest dose often 92.2 µM); calls by dose curve; note: nearly all actives have a fitted effect of over 15% in size
Target sequence (Q14974 whole entry, looked up): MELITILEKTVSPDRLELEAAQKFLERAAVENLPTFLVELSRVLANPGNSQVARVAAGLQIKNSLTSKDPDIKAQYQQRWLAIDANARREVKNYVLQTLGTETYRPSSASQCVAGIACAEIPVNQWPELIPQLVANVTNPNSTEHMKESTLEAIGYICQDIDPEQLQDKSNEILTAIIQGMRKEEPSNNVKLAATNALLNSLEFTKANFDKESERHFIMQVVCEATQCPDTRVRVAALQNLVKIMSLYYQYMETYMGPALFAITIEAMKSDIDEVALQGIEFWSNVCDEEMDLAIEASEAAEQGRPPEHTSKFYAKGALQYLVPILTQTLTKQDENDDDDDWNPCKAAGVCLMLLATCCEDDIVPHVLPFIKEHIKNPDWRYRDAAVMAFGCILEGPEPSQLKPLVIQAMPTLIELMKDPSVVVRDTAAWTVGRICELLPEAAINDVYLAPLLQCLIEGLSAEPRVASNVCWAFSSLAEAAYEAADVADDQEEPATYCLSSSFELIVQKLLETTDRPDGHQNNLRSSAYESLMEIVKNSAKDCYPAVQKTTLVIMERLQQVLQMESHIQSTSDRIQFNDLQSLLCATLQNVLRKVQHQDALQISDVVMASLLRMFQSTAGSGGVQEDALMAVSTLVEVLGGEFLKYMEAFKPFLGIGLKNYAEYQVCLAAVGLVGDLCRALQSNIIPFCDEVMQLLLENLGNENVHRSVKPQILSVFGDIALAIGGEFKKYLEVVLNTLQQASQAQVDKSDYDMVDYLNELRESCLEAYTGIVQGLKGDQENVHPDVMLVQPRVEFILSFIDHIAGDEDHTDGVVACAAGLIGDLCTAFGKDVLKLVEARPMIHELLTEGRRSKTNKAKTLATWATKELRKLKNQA
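Inhibition scored from the CFP 486 nm/YFP 530 nm FRET ratio 45 min after adding 0.125 microM importin beta to 50 nM Rango biosensor preincubated 5 min with compound (room temperature, PBS with DTT, Tween-20, BSA). No-importin wells as positive control.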
Vif-A3F inh: blocks the Vif interaction with APOBEC3F; HeLa A3F-eYFP + Vif (tagged APOBEC3F with the HIV-1 protein that degrades it), YFP fluorescence increase; Potency, µM (highest dose often 46.1 µM); actives 0.2% (n = 390,000); AID 602313; note: nearly all actives have a fitted effect of over 65% in size
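HeLa cells stably expressing A3F-eYFP plus Vif, plated and incubated overnight at 37 deg C, then exposed to compounds overnight at 37 deg C. Blocked degradation read as raised yellow fluorescence (Ex 488/Em 500-530).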
Vif-A3G inh: inhibitors of Vif-APOBEC3G interaction; Potency, µM (doses to about 46.1 µM), most hits filed as inhibitors; HeLa A3G-eYFP + Vif (tagged APOBEC3G with the HIV-1 protein that degrades it), YFP fluorescence, overnight; Q9HC16; actives 0.076% (n = 410,000); AID 602310; note: nearly all actives have a fitted effect of over 60% in size
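HeLa cells stably expressing Vif and C-terminally eYFP-tagged A3G, seeded overnight at 37 deg C, then exposed to compound by pintool overnight at 37 deg C. Rise in yellow fluorescence (Ex 488/Em 500-530, Acumen) marks blocked Vif-driven A3G degradation.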
Eya2 phos inh: inhibitors of human Eya2 phosphatase activity; O00167; recombinant Eya2, OMFP fluorescence dephosphorylation (OMFP is methylfluorescein phosphate); Potency, µM (highest dose often 76.9 µM), most hits filed as inhibitors; actives 0.006% (n = 330,000)
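Eya2 (0.2 uM) preincubated 10 min at ambient with compound, then OMFP substrate added at 50 uM; 10 min reaction in 50 mM HEPES pH 7.5, 50 mM NaCl, 5 uM MgCl2, 0.05% BSA, 1 mM DTT. Fluorescence read at Ex 485/Em 525 nm.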
A number is an active result; i = inactive; ? = inconclusive; nt = no result given. This is a sample that favours compounds with a hit; in the whole collection about 0.34% have one here. Unless noted, calls come from the whole dose curve; as a rule, active = well fitted curve in the direction sought with a large enough effect; inconclusive = small, poorly fitted or top-dose-only effect, or another doubt; inactive = no such curve, though single readings can be large; an effect the other way counts as inactive or inconclusive.

SMILES	Rango dissoc inh	S-ASM inh	Rango complex inh	Vif-A3F inh	Vif-A3G inh	Eya2 phos inh
O=C1c2cccc3c([N+](=O)[O-])ccc(c23)C(=O)N1c1ccc(Cl)cn1	?	i	?	?	i	i
Cc1cnc2ccc3ccccc3c2c1C	nt	nt	nt	nt	i	nt
O=C(c1ccccc1)N1N=C(c2cccs2)CC1c1ccccc1O (stereo unspecified)	i	i	i	i	i	i
O=c1c2ccccc2nc2n1CCc1c-2[nH]c2ccccc12	i	i	i	i	i	i
O=C(Nc1ccccc1)Nc1cccc(Cl)c1Cl	i	i	i	i	i	i
CCCCCCCCCC[n+]1ccc(/C=C/c2c[nH]c3ccccc23)c2ccccc21	nt	nt	nt	nt	i	nt
O=c1[nH]c(=O)n([C@H]2C[C@@H](O)[C@@H](CO)O2)cc1F	nt	nt	nt	nt	i	nt
Cc1cc(-c2ccccc2)nc(N/N=C/c2ccccc2F)n1	?	i	i	22µM	i	i
CC1(C)CC(=O)c2c(O)cc(O)cc2O1	i	i	i	i	i	i
C[n+]1ccc(/C=C/c2ccc([N+](C)(C)C)cc2)c2ccccc21	nt	nt	nt	nt	i	nt
CC[N+](C)(C)c1ccc(/C=C/c2ccncc2)cc1	nt	nt	nt	nt	10µM	nt
COc1ccc(CNC(=O)c2sc3nc4c(c(C(F)(F)F)c3c2N)CCC4)cc1OC	?	i	i	?	i	i
O=Cc1s/c(=N\S(=O)(=O)c2ccccc2)n(CCCCl)c1Cl	i	i	i	28µM	?	i
CCOc1ccccc1Nc1nnc(-c2cc3cc(OC)ccc3oc2=O)s1	nt	nt	nt	7.1µM	i	nt
CCn1c2ccccc2c2c3ncc4cccn4c3ccc21	?	i	?	25µM	?	i
NC(=O)C1CCN(c2nc3ccccc3nc2NS(=O)(=O)c2ccc(Br)cc2)CC1	i	i	?	25µM	i	i
CCN1/C(=C2\SC(=S)N(Cc3ccccc3)C2=O)Sc2ccccc21	?	i	?	?	i	i
CC(=O)c1cccc(NC(=S)N2c3ccccc3CC2C)c1 (stereo unspecified)	i	i	i	i	8.9µM	i
CN(C)c1ccc(/C=C2\Cc3ccccc3C2=O)cc1	nt	nt	nt	nt	3.2µM	nt
O=C1c2cccc3c([N+](=O)[O-])ccc(c23)C(=O)N1c1ccccn1	?	i	?	13µM	i	i
CC[N+](C)(C)c1ccc(/C=C/c2ccc3ccccc3n2)cc1	nt	nt	nt	nt	i	nt
CCC(CO)[n+]1c(C)cc(/C=C2\Sc3ccccc3N2Cc2ccccc2)cc1C (stereo unspecified)	?	?	?	11µM	13µM	i
Cc1cccc2c(=O)n3c(cc12)-c1[nH]c2ccccc2c1CC3	?	i	?	22µM	i	nt
CC[N+]1(CC(=O)c2ccc(Br)cc2)CCCCC1	nt	nt	nt	nt	i	nt
Cc1ccc(C(=O)Nc2cccc(C(=O)OCc3cc(=O)n4c5c(sc4n3)CCCC5)c2)cc1	nt	nt	nt	i	i	nt
SMILES	Rango dissoc inh	S-ASM inh	Rango complex inh	Vif-A3F inh	Vif-A3G inh	Eya2 phos inh
CC(C)(C)n1ncc2c(=O)n(Cc3ccccc3-c3ccccc3)cnc21	nt	nt	nt	nt	i	nt
COc1ccc2oc(=O)c(-c3nc4ccccc4o3)cc2c1	?	i	?	13µM	?	i
O=C1c2cccc3c([N+](=O)[O-])ccc(c23)C(=O)N1O	i	i	i	5µM	11µM	i
NC(=O)c1cc2ccccc2o/c1=N/NC(=O)c1cccs1	i	i	i	i	i	i
Cc1csc2nc(NC(=O)c3ccccc3)sc(=O)c12	5.8µM	i	?	i	i	i
CCn1c(C)cs/c1=N\S(=O)(=O)c1ccccc1	i	i	i	i	i	i
COc1ccc2o/c(=N/NC(=O)c3cccs3)c(C(N)=O)cc2c1	?	i	?	?	11µM	i
CC(=O)Oc1ccc(N2C(=O)c3cccc4c([N+](=O)[O-])ccc(c34)C2=O)cc1	?	i	?	22µM	?	i
Cc1ccccc1CN1Cc2cccc3c2[C@H](C=CC3)CC1=O	nt	nt	nt	nt	i	nt
C=C1CCN(C(Cc2ccccc2)C(=O)O)S(=O)(=O)c2ccccc21 (stereo unspecified)	nt	nt	nt	nt	i	nt
CCc1c(C)nc(SCC(=O)c2cccs2)c(C#N)c1C	?	i	?	?	13µM	i
NC(=O)CC(NC(=O)Cc1ccc(Br)cc1)c1ccc(NCc2ccc(F)cc2)c([N+](=O)[O-])c1 (stereo unspecified)	i	i	?	11µM	?	i
Cc1ccc(NC(=O)C2CCCN(c3ncnc4c3nc3n4CCCCC3)C2)cc1F (stereo unspecified)	nt	nt	nt	i	i	nt
